Screening results from PubChem BioAssay.
NPR1 antag – blocks ANP-stimulated signaling of human Npr1 receptor; P16066; Potency, µM (titrated, usually from 46.3 µM), for the others: at the highest dose activity change, negative = inhibition, actives largely listed as inhibitors; HEK293 hNpr1 GloSensor cGMP, ANP-stimulated luminescence; AID 1347048; 76,000 compounds, 1.6% hits; calls by dose curve; further: nearly all actives have a fitted effect of over 60% in size
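Compound pre-incubated 30 min at room temperature on GloSensor-loaded HEK293 cells stably carrying hNpr1 and the pGS-40F cGMP biosensor. Stimulation uses hNppA at 0.1 nM final; luminescence is taken at baseline and 20 min post-agonist.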
FLuc inh – blocks purified firefly luciferase enzyme activity; AID 1347043; 76,000 compounds, 2.5% hits; Potency, µM (top dose mostly 115 µM), usual class: inhibitors; purified P. pyralis luciferase, luminescence, biochemical; further: nearly all actives have a fitted effect of over 65% in size
Target sequence (P08659 whole entry, looked up): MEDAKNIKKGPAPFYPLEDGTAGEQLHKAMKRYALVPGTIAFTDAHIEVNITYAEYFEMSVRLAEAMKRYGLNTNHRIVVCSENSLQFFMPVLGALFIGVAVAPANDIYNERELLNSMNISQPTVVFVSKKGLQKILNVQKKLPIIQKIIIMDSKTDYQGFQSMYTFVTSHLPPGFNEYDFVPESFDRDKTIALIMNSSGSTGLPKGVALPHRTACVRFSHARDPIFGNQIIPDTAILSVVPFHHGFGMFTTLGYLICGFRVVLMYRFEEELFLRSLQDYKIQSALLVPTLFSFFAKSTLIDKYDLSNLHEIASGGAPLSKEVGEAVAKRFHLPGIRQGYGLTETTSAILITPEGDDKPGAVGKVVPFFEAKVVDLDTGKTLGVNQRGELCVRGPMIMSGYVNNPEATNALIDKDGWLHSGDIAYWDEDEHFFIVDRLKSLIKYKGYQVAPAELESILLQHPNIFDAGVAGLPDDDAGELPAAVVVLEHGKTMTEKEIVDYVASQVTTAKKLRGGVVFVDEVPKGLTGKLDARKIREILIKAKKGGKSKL
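Cell-free enzyme assay, 10nM P. pyralis luciferase, luciferin and ATP each at 10uM. Inhibition profiled over a 6-point titration, read as luminescence.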
HEK cytotox – HEK 293 cell cytotoxicity; HEK 293 viability, ATP luminescence (CellTiter-Glo), 48-72 h; Potency, µM (highest dose often 115 µM), without a hit: top-dose activity change, negative = cytotoxicity, usual class: inhibitors; 94,000 compounds, 6.6% hits; further: nearly all actives have a fitted effect of over 60% in size
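qHTS cytotoxicity; HEK 293, 250 cells/well; compound pinned; 48 or 72 hr, 37 degree Celsius, 5% CO2, 95% humidity; CellTiter-Glo, 10 min RT; luminescence (ATP).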
GPT2 inhibitor – blocks human glutamate pyruvate transaminase 2 | Potency, µM (series often up to 57.7 µM), for the others: top-dose activity change, negative = inhibition, hits mostly inhibitors | AID 1671188 | Recombinant GPT2, coupled pyruvate oxidase/HRP Amplex Red fluorescence | Q8TD30 | 100,000 compounds, 0.25% hits; further: nearly all actives have a fitted effect of over 60% in size
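GPT2 10ng/uL, a-KG 250uM, L-Ala 2mM, HEPES pH7.5 + 0.0001% Tween; 30 min RT. Then Amplex mix (PO/HRP/ThPP), 30 min RT dark, fluorescence. AOA 50uM used as positive control.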
3T3 cytotox – kills NIH 3T3 cells | NIH 3T3 viability, CellTiter-Glo ATP luminescence, 48-72 h | Potency, µM (highest dose often 96.7 µM), for inactives: at the top dose activity change, negative = cytotoxicity, actives largely listed as inhibitors | 94,000 compounds, 4.3% hits; further: nearly all actives have a fitted effect of over 55% in size
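NIH 3T3 cells at 400 cells/well received 23 nL of compound by pintool and were incubated 48 or 72 h at 37 °C. Viability was read as ATP-coupled CellTiter-Glo luminescence.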
Starred values were filed as active, the others as inactive; i = inactive; u = inconclusive; x = not tested or not shown; ! = a repeat was not active; [ ] = remark or other dose. In the library only some 10% were active in any assay of this set; here they are far more common. Unless noted, the call rests on the fitted dose curve; in most records, active means well fitted curve in the direction sought with a large enough effect; inconclusive means small, poorly fitted or top-dose-only effect, or another doubt; inactive means no such curve, though single readings can be large; an effect the other way counts as inactive or inconclusive. On the % scale 0 is the no-effect control and ±100 the full control effect; potency means the concentration at half of the fitted maximal effect.

SMILES	NPR1 antag	FLuc inh	HEK cytotox	GPT2 inhibitor	3T3 cytotox
CSc1ccc(-c2cccc(C(=O)NCCNC(=O)c3ccccc3F)c2)cc1	x	x	u	-1.7%	-39.0%
Cc1cccc(NC(=O)Cn2ccn3nc(-c4ccccc4)c(CO)c3c2=O)c1C	0.0%	i	89.1µM*	1.0%	u
CC(Cc1ccncc1)Nc1nccc(-c2cnn(-c3ccccc3F)c2)n1 (stereo not given)	-15.4%	u	35.5µM*	-6.6%	u
C=CCN(C)C(=O)[C@@H](C)C1CC[C@@]2(C)Cc3sc(NCCCC)nc3[C@@H](C)[C@@H]2[C@H]1O (stereo not given in full)	-12.6%[70.6 µM]	u	u	u	35.5µM*
O=C1Cc2c(-c3ccccc3)n[nH]c2CN1CCOc1ccccc1	12.6µM*	u	-7.0%[172 µM]	-5.6%[88.5 µM]	u
Cn1ncc2c(C(=O)NCc3ccc(F)c(F)c3)cc(-c3cccc(F)c3)nc21	x	x	39.8µM*	x	u
Cc1cc(C)n(CCC(=O)N2CCCC(c3noc(COc4ccccc4)n3)C2)n1 (stereo not given)	-4.8%	i	u	3.9%	-12.0%
O=C(CN1CCCc2nc(-c3ccncc3)ncc2C1=O)NCCN1CCOCC1	-21.1%	i	-4.3%	i	-0.7%
CC1(C)[C@H](Cc2cc(-c3ccc(F)cc3)on2)C[C@@H]1NC1CCC1	3.7%[70.6 µM]	i	39.8µM*	2.0%[88.5 µM]	35.5µM*
O=C(Cc1ccccc1Cl)NC1CCN(c2cc(-c3ccc(F)cc3)[nH]n2)C1 (stereo not given)	-14.6%	i	u	u	u
Cc1nn(C)cc1CN1CC[C@](O)(c2ccccc2)[C@H](N(C)C)C1	-1.5%	i	11.5%	i	i
CCCNc1cc(N2CCC(CCC(=O)NCc3ccccc3)CC2)ncn1	-4.0%	u	-28.7%	-16.1%	-16.0%
Cn1ncc2c(C(=O)NCC3CCCCC3)cc(C(C)(C)C)nc21	x	x	-17.5%[172 µM]	-2.7%[88.5 µM]	-22.8%[138 µM]
COc1ncccc1-c1cnc2[nH]cc(CC(=O)N3CCOCC3)c2c1	u	i	u	i	u
COCc1cc(C[C@@H]2C[C@H](NCc3cccnc3)C2(C)C)no1	-0.4%[70.6 µM]	i	-16.7%[172 µM]	-4.2%[88.5 µM]	-16.3%[138 µM]
COc1ccccc1CNC(=O)C[C@@H]1CCNC[C@@H]1Cc1cc(-c2ccccc2)on1	-21.8%[70.6 µM]	i	63.1µM*	-19.3%[88.5 µM]	79.4µM*
FC(F)(F)c1ccc2nc([C@H]3CCN(CC4CC4)C3)[nH]c2c1	-6.1%[70.6 µM]	28.2µM*	u	-7.6%[88.5 µM]	u
C[C@H]1CCCN1C(=O)c1nnc(CNCCCn2ccnc2)n1-c1ccccc1	-1.8%[70.6 µM]	i	i	-6.6%[88.5 µM]	u
Cc1cc(C)c(CNC(=O)c2nc(-c3ccccc3)cc3c2ccn3C(C)C)c(=O)[nH]1	-11.3%[70.6 µM]	i	u	i	u
CC(C)C[C@@H]1N[C@H](C(=O)O)Cc2cn(CC3CCC3)c3cccc1c23	-10.5%[70.6 µM]	i	70.8µM*	u	79.4µM*
COCc1nc(C2CCCN(C(=O)C3CCCC3)C2)no1 (stereo not given)	0.0%	i	-4.1%	i	3.2%
Cc1ccc(Cn2c(C3CCN(C(=O)c4cc(C)cc(C)c4)CC3)n[nH]c2=O)cc1	3.1%	i	u	-7.7%	-25.3%
COc1ccc(NC(=O)c2ccc3c(c2)NC(C)(COc2ccccc2)CO3)cc1OC (stereo not given)	-16.9%[70.6 µM]	i	u	1.7%[88.5 µM]	u
Cc1noc2c(NC3CCC(O)CC3)cc(-c3ccc(F)cc3)nc12 (stereo not given)	3.5%[70.6 µM]	i	u	1.2%[88.5 µM]	22.4µM*
CCOC(=O)c1ccccc1NC(=O)CN1C(=O)NC(c2ccc(Cl)cc2)C2=C1COC2=O (stereo not given)	-12.3%	i	u	-3.9%	39.8µM*
SMILES	NPR1 antag	FLuc inh	HEK cytotox	GPT2 inhibitor	3T3 cytotox
O=C(NCc1ccccc1)C1CC(=O)N(C2CN(Cc3ccc(C(F)(F)F)cc3)C2)C1 (stereo not given)	x	x	u	i	-16.2%
COc1ccc(Nc2ccnc(N3CCC(NC(=O)c4ccc(OC)cc4)CC3)n2)cc1	x	x	u	-14.7%	u
CCOC(=O)C1=C(C)N=C2SC=C(CC(=O)Nc3ccc(C)c(C)c3)N2C1c1cccc(OC)c1 (stereo not given)	-16.5%	i	44.7µM*	-29.4%	39.8µM*
CCc1nc(CN(C)C(=O)C2CCCN2C(=O)C2CCCCC2)no1 (stereo not given)	-4.0%	i	4.7%	i[11.5 µM]	-5.7%
Cc1cccc(C(=O)N2CC(N(C)Cc3cccnc3)C2)c1	3.3%	i	10.1%	u	i
COCc1nncn1C1CCN(S(=O)(=O)c2cccc(Cl)c2)CC1	-0.5%	i	1.4%	i	-2.4%
CCOc1ccccc1C(=O)NC1CCCN(c2cc(-c3ccc(Cl)cc3)[nH]n2)C1 (stereo not given)	-15.9%	u	20µM*	i	15.8µM*
O=c1cc(N2CCOCC2)oc2c(-c3cccc4[nH]ccc34)nccc12	6.9%[70.6 µM]	i	u	i	8.91µM*
O=C(c1cccc(F)c1)N1CCC(n2cc(-c3nc(-c4ccccc4)no3)nn2)C1 (stereo not given)	-4.9%	i	u	i	u
NC(=O)[C@H](Cc1ccc(O)cc1)NC(=O)[C@@]1(O)C[C@@H](O)[C@H](O)[C@@H](NC(=O)Nc2ccc(OC(F)(F)F)cc2)C1	13.0%	i	3.8%	0.4%	i
O=C(Cc1ccccc1)N1CCCN(c2cc(-c3ccc(Cl)cc3)[nH]n2)CC1	u	i	39.8µM*	-26.0%	u
O=C(COc1ccccc1)N1CCC(Cc2nc(-c3ccncc3)n[nH]2)CC1	1.6%	i	-4.6%	u	-30.2%
CCN(C(=O)Cn1cccc1-c1nc(-c2ccccc2)no1)c1cccc(C)c1	-9.2%	i	u	4.3%	u
CCC(C(=O)NCc1nnc2c(-c3nc(C4CC4)no3)cccn12)c1ccccc1 (stereo not given)	5.3%	i	-14.2%	3.6%	i
O=C1COc2ccc(-c3ccccc3)nc2CN1CCOc1ccccc1	-27.2%[70.6 µM]	i	u	-10.8%[88.5 µM]	44.7µM*
C[C@@H](NC(=O)NC1(c2ccccc2)CCOCC1)c1onc(-c2ccc(F)cc2)c1C(=O)O	3.0%	i	i	-8.7%	3.9%
Cc1cccc(-c2cccc(CN3CCC(NC(=O)Nc4ccc(Cl)cc4)CC3)c2)c1	x	x	6.31µM*	-4.6%	11.2µM*
O=C1NCCOCCN(S(=O)(=O)c2ccc3c(c2)CCC3)[C@@H]2CCCC[C@H]12	-1.4%	i	u	i	u
